Reference: PubChem BioAssay AID624296 (National Center for Advancing Translational Sciences (NCATS), 2012)
Among all 350,000 compounds or so, about 9,900 (2.8%) were called active. Roughly 15% stayed inconclusive and do not appear here. Calls follow the shape of the dose curve; as a rule, active = well fitted activation curve with a large enough effect; inconclusive = small, poorly fitted or top-dose-only effect; inactive = no such curve, though single readings can be large or run the other way. For the sample, actives were picked, then their nearest neighbours and some compounds at random.

assay: A quantitative high throughput screen for small molecules that induce DNA re-replication in MCF 10a normal breast cells.; also: nearly all actives have a fitted effect of over 50% in size; as to activity, positive = re-replication: % of control where 0% means no effect; settings: MCF 10A DNA re-replication, Hoechst nuclear intensity, 48 h; series mostly up to 46.1 µM; activity, positive = re-replication: at the top concentration
Potency is read from the fitted curve at half-maximal effect.

Compound	activity, positive = re-replication	Potency
Cc1ccc(C(=O)Nc2sc(Cc3ccc4c(c3)OCO4)c(C)c2C(N)=O)cc1	–	4.11 µM (active)
O=S(=O)(NCc1ccc(Cl)cc1Cl)c1cccs1	-8.83% (inactive)	–
O=C(C/C(=N\NC(=O)c1ccccc1Br)C(F)(F)F)c1cccs1	–	11.6 µM (active)
O=C1COc2c1ccc(O)c2O	-41.8% (inactive)	–
CC(C)Sc1nc(N)nc2c1ncn2C1OC(CO)C(O)C1O (centres undefined)	-5.04% (inactive)	–
CCOc1ccc(C(=O)NCC(=O)N2CCN(c3ccc(C(F)(F)F)cn3)CC2)cc1	-2.51% (inactive)	–
Cc1cccc(NC(=S)NC(=O)c2ccc(Br)o2)c1	19.9% (inactive)	–
CNC(=O)c1ccc(NC(=O)c2cccc(C(F)(F)F)c2)cc1	-36.1% (inactive)	–
Oc1cccc(CCc2ccccn2)c1	-3.55% (inactive)	–
Cc1cccc(-n2ncc(Cl)c(Cl)c2=O)c1	–	3.26 µM (active)
O=C(N/N=C/c1ccc([N+](=O)[O-])cc1)c1c[nH]c2ccccc12	14.1% (inactive)	–
Clc1ccccc1CSc1nnc(-c2ccco2)c(-c2ccco2)n1	–	18.4 µM (active)
OC(COc1ccccc1)CN1CCN(c2cccc(Cl)c2)CC1 (centres undefined)	6.13% (inactive)	–
CN(C)S(=O)(=O)c1ccc(C(=O)NCC(C)(C)N2CCOCC2)cc1	1.18% (inactive)	–
COc1ccc(S(=O)(=O)N2CCCCCC2)cc1NC(=O)Cc1ccc(OC)c(OC)c1	3.06% (inactive)	–
COc1ccc(CNCCCn2cnc3c(OCc4ccccc4)ncnc32)cc1	1.64% (inactive)	–
Cc1ccnc(NC(=O)c2ccco2)n1	6.36% (inactive)	–
COC(OC)c1ccnc(SCc2ccccc2Cl)n1	2.9% (inactive)	–
Cc1ccc(NC(=O)c2sc3nc(N)c(C#N)cc3c2N)cc1	99% (inactive)	–
CC(=O)c1c(N2CCN(c3ccc(F)cc3)CC2)nc(=S)n(-c2ccccc2)c1C	42.3% (inactive)	–
Cc1ccc(OCC(=O)N2CCN(S(=O)(=O)c3ccc(Cl)s3)CC2)cc1C	3.45% (inactive)	–
COc1ccc(N(C(=O)c2snc(C(N)=O)c2N)C(C(=O)NC2CCCC2)c2ccco2)cc1OC (centres undefined)	4.32% (inactive)	–

Compound	activity, positive = re-replication	Potency
CCCCCCCCNS(=O)(=O)CCNC1CCCCC1	-22.3% (inactive)	–
Cn1c(N)c(C(=O)COC(=O)c2cccc(S(=O)(=O)N3CCOCC3)c2)c(=O)n(C)c1=O	1.02% (inactive)	–
COc1ccccc1NS(=O)(=O)c1ccc(C)c(C(=O)NNC(=O)c2csc(N3CCOCC3)n2)c1	10.5% (inactive)	–
O=C(N[C@@H](Cc1ccccc1)C(=O)OCc1ccccc1)c1nc[nH]c1C(=O)NC1CCNCC1	0.257% (inactive)	–
Nc1ccc2c(c1)C(O)c1ccc(Cl)cc1-2 (centres undefined)	7.09% (inactive)	–
CC(C)C(NC(=O)c1c(F)cccc1F)C(=O)NNC(=O)c1ccccc1 (centres undefined)	5.67% (inactive)	–
O=C1NCC(c2ccccc2)(c2ccccc2)C(=O)N1	-6.97% (inactive)	–
O=C(c1cc2cc(Br)cc(Br)c2oc1=O)N1CCOCC1	-3.32% (inactive)	–
O=C(CC(=O)c1cccnc1)c1ccccc1	1.86% (inactive)	–
COc1cccc(CC(=O)Nc2ccc(-c3csc(C)n3)cc2)c1	–	9.2 µM (active)
Cn1c(=O)c2c(ncn2CCc2ccccc2)n(C)c1=O	0.307% (inactive)	–
NC(=O)c1ncn([C@@H]2O[C@H](CNCc3cnc(N4CCOCC4)s3)[C@@H](O)[C@H]2O)n1	4.83% (inactive)	–
COc1ccc(CNC(=O)c2ccc(NS(=O)(=O)c3ccc4[nH]c(=O)[nH]c4c3)cc2)cc1OC	-5.27% (inactive)	–
COc1cc(/C=C/CNC[C@H]2O[C@@H](n3cnc(C(N)=O)n3)[C@H](O)[C@@H]2O)ccc1O	-3.55% (inactive)	–
Cc1ccc(CNC(=O)CC(NC(=O)c2ccccc2)c2ccccc2)cc1 (centres undefined)	1.97% (inactive)	–
NC(=O)c1ccc(N2CCCC2)nc1	-25.7% (inactive)	–
Cc1ccc(S(=O)(=O)N/N=C\c2cc3c(cc2[N+](=O)[O-])OCO3)cc1	–	23.1 µM (active)
CCN(C[C@H]1N[C@@](Cc2ccccc2)(C(=O)OC)[C@H]2C(=O)N(Cc3ccccc3)C(=O)[C@@H]12)C(=O)c1ccc(C)cc1	13.4% (inactive)	–
COc1ccc(-c2cc3ccc(OCc4nn[nH]n4)cc3oc2=O)cc1	2.51% (inactive)	–
CS(=O)(=O)N(CC(O)Cn1c2ccccc2c2ccccc21)c1cccc2ccccc12 (centres undefined)	–	16.4 µM (active)
CN(C)c1ccc(/C=N/Nc2cc(N3CCOCC3)nc(N3CCOCC3)n2)cc1	-0.353% (inactive)	–
O=c1oc2ccccc2cc1-c1cn(-c2ccccc2)c(=S)[nH]1	–	5.8 µM (active)

Compound	activity, positive = re-replication	Potency
CC(=O)NCc1ccc(-c2csc(NC(=O)CCCc3nc4ccccc4c(=O)[nH]3)n2)cc1	-0.541% (inactive)	–
CN(C(=O)CSc1cccc[n+]1[O-])C1CCCCC1	5.23% (inactive)	–
Cc1ccc(CSc2ccc(S(=O)(=O)N3CCCCC3)cn2)cc1	14% (inactive)	–
COc1cc2c(cc1CNC[C@H]1O[C@@H](n3cnc(C(N)=O)n3)[C@H](O)[C@@H]1O)OCO2	-5.16% (inactive)	–
CCOc1ccc(N2C(=O)CC(N(CCc3ccc(OC)c(OC)c3)C(=S)Nc3ccccc3)C2=O)cc1 (centres undefined)	–	23.1 µM (active)
Cc1cccc(NC(=O)/C(=C\c2ccco2)NC(=O)c2ccccc2)c1	4.86% (inactive)	–
CCOC(=O)c1c(CN(C)C)n(-c2ccccc2)c2cc(Br)c(O)cc12	8.71% (inactive)	–
CCOC(=O)c1c(C)oc2cc(Sc3ccccc3)c(O)c(O)c12	7.97% (inactive)	–
COc1cccc(CNC(=O)CN2C(=O)NC(Cc3ccccc3)(c3ccccc3)C2=O)c1 (centres undefined)	-0.149% (inactive)	–
CC1CCN(C(=O)c2ccc(S(=O)(=O)Cc3cc(F)ccc3F)c([N+](=O)[O-])c2)CC1	–	18.4 µM (active)
COc1ccc(NC(=O)/C(N=Nc2cccc(S(=O)(=O)Nc3ccc(SC(F)F)cc3)c2)=C(\C)O)cc1	3.02% (inactive)	–
Cc1cccc(C)c1NC(=O)C(c1ccccc1)N1CC(=O)Nc2ccccc21 (centres undefined)	0.962% (inactive)	–
CC(OC(=O)c1c(F)cccc1F)C(=O)NCCC1=CCCCC1 (centres undefined)	8.71% (inactive)	–
COc1cc(C(=O)Nc2oc(-c3ccccc3)c(-c3ccccc3)c2C#N)cc(OC)c1OC	12.2% (inactive)	–
Cc1ccc(S(=O)(=O)N2[C@@H](c3ccccc3F)C(C(=O)O)=CC[C@H]2c2ccc(Cl)cc2)cc1	–	7.31 µM (active)
O=C(O)CCCC(=O)Nc1ccccc1-n1ccnc1	-7.39% (inactive)	–
C/C(=C\c1ccccc1)C1NC(=O)c2c(sc3c2CCCC3)N1 (centres undefined)	–	20.6 µM (active)
Cc1cccc(OCC(=O)NC(=S)Nc2ccccc2N2CCOCC2)c1	5.85% (inactive)	–
Cc1cn(C2CC(O)C(CO)O2)c(=O)n(CCCc2ccccc2)c1=O (centres undefined)	-6.86% (inactive)	–
Cc1ccc(NC(=O)CC(=O)Nc2ccc(C)cc2)cc1	2.57% (inactive)	–
